Results reported in PubChem BioAssay.
Calls of active or inactive are those of the source.

Tests used:
[1] = test system: Wnt5a (protein binding on small-molecule microarray); test: Wnt5a binders on small-molecule microarray, primary screen, biophysical, 635/667 nm fluorescence (AID 1142); conditions: 635 nm fluorescence, higher = more signal;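 further: fluorescence read at 667 nm with signal to noise per printed feature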
[2] = cell viability in Huh7 cells, primary screen, cytotoxicity control for HCV replication inhibitor project, CellTiter-Glo luminescence, basal, 48 h (AID 1143); conditions: Huh7 HCV replicon, higher = more signal, called active from +8 up or from −8 down;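 further: Huh7 hepatoma cells carrying a hepatitis C replication reporter with no stimulus; test concentration not given here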
[3] = CREB reporter modulators without forskolin, primary screen, cell-based, PC12, CRE-LacZ reporter, unstimulated (AID 1145); conditions: no forskolin, luminescence, 4.5 h, higher = more signal, called active from +8 up or from −8 down
[4] = CREB reporter modulators under forskolin, primary screen, cell-based, PC12, CRE-LacZ reporter, forskolin-stimulated (AID 1146); conditions: luminescence, 4.5 h, higher = more signal, called active from +8 up or from −8 down;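 further: PC12 cells with 6xCRE LacZ reporter stimulated by forskolin 10 µM; beta-galactosidase reporter signal reflecting CREB driven transcription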
[5] = target: Streptavidin (Streptomyces avidinii) (UniProt P22629); test: streptavidin binders on small-molecule microarray, primary screen, artefact control for SMM compound annotation, biophysical, 635/667 nm fluorescence (AID 1147); conditions: streptavidin binding, higher = more signal;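 further: signal reflects streptavidin binding to arrayed compounds as a control protein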
Streptavidin (Streptomyces avidinii), sequence (P22629 whole entry, looked up): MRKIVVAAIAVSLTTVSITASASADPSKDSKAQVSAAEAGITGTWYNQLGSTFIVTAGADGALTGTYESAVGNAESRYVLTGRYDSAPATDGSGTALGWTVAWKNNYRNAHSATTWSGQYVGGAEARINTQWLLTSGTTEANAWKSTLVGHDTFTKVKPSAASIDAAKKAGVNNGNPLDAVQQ

[6] = small-molecule binders of probe aInhba, primary screen, biochemical, small-molecule microarray, 635/667 nm fluorescence (AID 1148); conditions: higher = more signal;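 further: score merges 667nm spot fluorescence with signal-to-noise for antibody binding to printed compounds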
[7] = target: Torsin-1A (Homo sapiens) (UniProt O14656); test: torsin A binders from cell lysate, primary screen, small-molecule microarray, wild-type, 635/667 nm (AID 1149); conditions: COS7 hTOR1A-WT lysate, 635 nm fluorescence, higher = more signal
Torsin-1A (Homo sapiens), sequence (O14656 whole entry, looked up): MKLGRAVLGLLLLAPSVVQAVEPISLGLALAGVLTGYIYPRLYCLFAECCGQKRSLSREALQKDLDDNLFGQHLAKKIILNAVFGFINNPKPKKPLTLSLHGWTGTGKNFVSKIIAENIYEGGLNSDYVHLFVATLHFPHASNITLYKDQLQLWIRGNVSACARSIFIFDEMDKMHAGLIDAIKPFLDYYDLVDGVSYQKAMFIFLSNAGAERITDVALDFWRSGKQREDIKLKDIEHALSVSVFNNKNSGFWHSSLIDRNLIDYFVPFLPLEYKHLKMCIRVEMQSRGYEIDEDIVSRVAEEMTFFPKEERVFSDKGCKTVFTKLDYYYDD

[8] = target: Torsin-1A (Homo sapiens) (UniProt O14656); test: small-molecule binders of mutant TOR1A in lysate, primary screen, cell lysate, small-molecule microarray, COS7 lysate, 635/667 nm fluorescence (AID 1150); conditions: COS7 hTOR1A mutant lysate, 635 nm fluorescence, higher = more signal;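 further: score pools 667 nm emission and signal to noise measuring lysate protein binding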
[9] = test system: Sonic hedgehog protein (Shh); test: small-molecule binders of Shh protein, primary screen, biochemical, small-molecule microarray, 635/667 nm fluorescence (AID 1151); conditions: small-molecule microarray binding, 635 nm fluorescence; higher = more signal;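 further: Shh protein binding to compounds spotted on small-molecule microarray slides; score combines spot fluorescence intensity with signal-to-noise across triplicate slides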
[10] = E. coli DRC41 culture turbidity changes, primary screen, E. coli filamentation inducer project, strain DRC41, OD650, 48 h (AID 1152);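 further: E. coli MC1000 strain DRC41 lacking acrAB efflux pump and sulA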; conditions: E. coli DRC41 (acrAB sulA), higher = more signal, called active from +8 up or from −8 down
[11] = small-molecule binders of probe aLefty1, primary screen, biochemical, small-molecule microarray, 635/667 nm fluorescence (AID 1153); conditions: higher = more signal;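 further: score merges spot fluorescence with signal-to-noise ratio from the scanned slide images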
[12] = PSAC antagonists in infected red cells, primary screen, cell-based, P. falciparum Indochina, OD700, 1 h (AID 1154); conditions: P. falciparum Indochina infected RBC osmotic lysis, higher = more signal, called active from +8 up or from −8 down
[13] = PSAC antagonists in infected red cells, primary screen, cell-based, P. falciparum Indochina, OD700, 2 h (AID 1155);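 further: lysis reports solute entry through the parasite surface anion channel PSAC; channel blockers reduce lysis of infected cells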; conditions: P. falciparum Indochina infected erythrocytes, osmotic lysis OD700; higher = more signal, called active from +8 up or from −8 down
[14] = osmotic lysis modulators in infected erythrocytes, primary screen, PSAC antagonist project, cell-based, P. falciparum Indochina, OD700, 3 h (AID 1156); conditions: higher = more signal, called active from +8 up or from −8 down
[15] = PSAC antagonists in infected red cells, primary screen, cell-based, P. falciparum Indochina, OD700, 18 h (AID 1157); conditions: P. falciparum Indochina infected erythrocytes, osmotic lysis OD700, 18 h; higher = more signal, called active from +8 up or from −8 down
[16] = modulators of S6 phosphorylation in cells, primary screen, cell-based, A549, cytoblot, luminescence, serum-stimulated (AID 1158); conditions: A549 phospho-S6 cytoblot, 5 h, higher = more signal;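 further: serum-stimulated A549 lung adenocarcinoma cells; signal is phosphorylated S6 detected by cytoblot immunostaining with HRP secondary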
[17] = target: NADPH oxidase 2 (Homo sapiens) (UniProt P04839); test: NOX2-dependent H2O2 signal modulators, primary screen, NOX inhibitor project, cell-based, HEK293-NOX2, PMA-stimulated, Amplex Red fluorescence (AID 1159); conditions: 45 min, higher = more signal, called active from +8 up or from −8 down; further: test concentration not given here
NADPH oxidase 2 (Homo sapiens), sequence (P04839 whole entry, looked up): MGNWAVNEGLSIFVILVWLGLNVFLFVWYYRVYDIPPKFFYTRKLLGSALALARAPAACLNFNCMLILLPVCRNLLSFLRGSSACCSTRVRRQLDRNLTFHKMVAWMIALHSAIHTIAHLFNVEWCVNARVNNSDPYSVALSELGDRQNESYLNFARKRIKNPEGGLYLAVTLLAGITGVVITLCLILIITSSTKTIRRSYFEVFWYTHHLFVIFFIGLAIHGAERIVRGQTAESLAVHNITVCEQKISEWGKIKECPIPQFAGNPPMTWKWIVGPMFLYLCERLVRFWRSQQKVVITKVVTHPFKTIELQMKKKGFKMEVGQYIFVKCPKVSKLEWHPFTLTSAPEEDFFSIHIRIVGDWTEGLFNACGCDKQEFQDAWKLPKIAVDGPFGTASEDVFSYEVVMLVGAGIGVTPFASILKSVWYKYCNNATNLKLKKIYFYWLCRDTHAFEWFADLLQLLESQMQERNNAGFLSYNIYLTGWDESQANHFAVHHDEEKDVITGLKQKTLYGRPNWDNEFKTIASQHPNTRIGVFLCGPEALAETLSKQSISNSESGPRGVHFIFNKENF

[18] = target: NADPH oxidase 4 (Homo sapiens) (UniProt Q9NPH5); test: NOX4-dependent H2O2 signal modulators, primary screen, NOX inhibitor project, cell-based, HEK293-NOX4, tetracycline-induced, Amplex Red fluorescence (AID 1160); conditions: 45 min, higher = more signal, called active from +8 up or from −8 down
NADPH oxidase 4 (Homo sapiens), sequence (Q9NPH5 whole entry, looked up): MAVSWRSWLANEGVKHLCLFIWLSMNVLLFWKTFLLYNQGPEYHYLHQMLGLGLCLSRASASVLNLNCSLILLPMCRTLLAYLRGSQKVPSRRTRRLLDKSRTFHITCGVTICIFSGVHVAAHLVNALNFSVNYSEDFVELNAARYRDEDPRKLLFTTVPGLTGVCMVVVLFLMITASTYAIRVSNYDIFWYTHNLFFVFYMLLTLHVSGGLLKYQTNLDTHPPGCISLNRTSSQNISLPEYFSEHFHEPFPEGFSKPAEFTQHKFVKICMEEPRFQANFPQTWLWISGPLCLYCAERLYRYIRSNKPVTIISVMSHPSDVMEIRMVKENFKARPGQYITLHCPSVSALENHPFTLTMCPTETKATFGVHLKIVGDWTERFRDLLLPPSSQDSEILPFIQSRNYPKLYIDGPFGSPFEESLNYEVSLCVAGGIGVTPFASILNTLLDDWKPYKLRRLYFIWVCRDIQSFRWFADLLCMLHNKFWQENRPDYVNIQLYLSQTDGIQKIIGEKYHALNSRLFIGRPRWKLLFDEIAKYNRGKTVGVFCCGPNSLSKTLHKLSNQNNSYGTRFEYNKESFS

[19] = target: NADPH oxidase 5 (Homo sapiens) (UniProt Q96PH1); test: NOX5-dependent H2O2 signal modulators, primary screen, NOX inhibitor project, cell-based, HEK293-NOX5, Amplex Red fluorescence (AID 1161); conditions: HEK293-NOX5, ionomycin, 45 min, higher = more signal
NADPH oxidase 5 (Homo sapiens), sequence (Q96PH1 whole entry, looked up): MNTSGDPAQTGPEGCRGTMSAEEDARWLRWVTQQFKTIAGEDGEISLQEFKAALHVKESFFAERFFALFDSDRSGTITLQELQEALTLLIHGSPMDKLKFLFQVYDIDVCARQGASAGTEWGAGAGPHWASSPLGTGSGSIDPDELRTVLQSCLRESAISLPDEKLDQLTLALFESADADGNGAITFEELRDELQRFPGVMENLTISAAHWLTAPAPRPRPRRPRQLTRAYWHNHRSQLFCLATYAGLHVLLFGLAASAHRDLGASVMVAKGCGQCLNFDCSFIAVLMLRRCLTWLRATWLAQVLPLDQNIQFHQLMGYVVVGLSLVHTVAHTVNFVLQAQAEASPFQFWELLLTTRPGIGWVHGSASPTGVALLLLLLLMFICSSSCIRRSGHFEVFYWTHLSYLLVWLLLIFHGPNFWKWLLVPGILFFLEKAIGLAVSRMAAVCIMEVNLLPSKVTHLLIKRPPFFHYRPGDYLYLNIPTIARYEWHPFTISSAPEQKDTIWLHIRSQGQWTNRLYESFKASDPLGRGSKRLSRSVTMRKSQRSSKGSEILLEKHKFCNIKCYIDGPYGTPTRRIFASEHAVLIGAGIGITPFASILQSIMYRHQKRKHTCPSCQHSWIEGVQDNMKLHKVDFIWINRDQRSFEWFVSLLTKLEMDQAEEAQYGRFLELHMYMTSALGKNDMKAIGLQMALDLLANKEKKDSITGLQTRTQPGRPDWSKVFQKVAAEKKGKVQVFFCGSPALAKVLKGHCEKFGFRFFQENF

Row | SMILES | composite z-score [1] | z-score [2] | z-score [3] | z-score [4] | composite z-score [5] | composite z-score [6] | composite z-score [7] | composite z-score [8] | composite z-score [9] | z-score [10] | composite z-score [11] | z-score [12] | z-score [13] | z-score [14] | z-score [15] | z-score [16] | z-score [17] | z-score [18] | z-score [19]
1 | C=CCNC(=O)[C@H]1[C@@H]2C(=O)O[C@@H](c3ccccc3)[C@@H](c3ccccc3)N2[C@@H](c2ccccc2OCCO)[C@]12C(=O)N(C(=O)OCCOC)c1ccc(C#CCC(C(=O)OC)C(=O)OC)cc12 | 0.302 | -3.84 (inactive) | 0.775 (inactive) | 0.105 (inactive) | -0.204 | 0.225 | 0.825 | 0.946 | 1.81 | 2.88 (inactive) | 0.042 | 2.93 (inactive) | -0.183 (inactive) | 0.824 (inactive) | -2.13 (inactive) | 2.23 | 0.819 (inactive) | 0.0202 (inactive) | 0.521
2 | CC(=O)NCCCC[C@@H]1NC(=O)[C@@H]2C[C@H](C(=O)NCCCCCNC(=O)CS)[C@H](c3ccc(O)cc3)N2C1=O | 0.443 | -1.62 (inactive) | -0.134 (inactive) | -1.45 (inactive) | -0.654 | -0.179 | 0.0918 | 0.324 | 1.49 | 3.01 (inactive) | -0.0528 | 2.55 (inactive) | -0.247 (inactive) | -2.2 (inactive) | -1.04 (inactive) | 1.68 | 0.391 (inactive) | 0.284 (inactive) | 0.531
3 | C[C@@H]1CC[C@H]2C(=O)N3[C@@H](CC[C@@H](C)[C@@H]3c3cccc(N4CCOCC4)c3)C(=O)N2[C@H]1c1cccc(N2CCOCC2)c1 | -0.0915 | -0.334 (inactive) | 9.59 (active) | -0.84 (inactive) | 0.766 | -0.278 | 1.38 | 0.312 | 0.106 | 0.107 (inactive) | 0.191 | 0.43 (inactive) | 0.367 (inactive) | 0.567 (inactive) | 0.197 (inactive) | 0.348 | 1.07 (inactive) | -1.09 (inactive) | 0.125
4 | CO[C@H]1COC(=O)CC=C[C@@H](C)COC(=O)[C@@H](C)NC(=O)CC=C[C@@H]1C | 0.272 | -3.48 (inactive) | 0.608 (inactive) | -1.09 (inactive) | -0.697 | -0.218 | 2.49 | 0.711 | 2.06 | -0.414 (inactive) | -0.276 | -0.401 (inactive) | -0.599 (inactive) | -0.768 (inactive) | -0.872 (inactive) | 2.57 | -0.206 (inactive) | 0.534 (inactive) | 0.984
5 | CC(C)CN1C(=O)[C@@]2(Cc3ccccc31)c1ccccc1C(=O)N(C1CCCCC1)[C@H]2c1ccc(CO)cc1 | -0.194 | -2.02 (inactive) | -0.152 (inactive) | -0.876 (inactive) | -1.12 | -0.208 | -0.475 | -0.488 | -0.264 | 1.83 (inactive) | -0.101 | 0.838 (inactive) | -0.528 (inactive) | -0.0544 (inactive) | -1.24 (inactive) | 2.22 | -0.236 (inactive) | -1.31 (inactive) | 0.441
